According to PubChem BioAssay AID1159580 (chemical genetic matrix, 2015):
Values joined by “and” are separate entries in the source; they are usually repeats but may differ in a detail not shown here. Equal values may be shown once. Hit rate of the full screen: of about 5,500 compounds, about 2,000 (36%) were called active. Not shown: some 18% with an inconclusive outcome. Cut-off read from the data, not from the text of the source: active = normalized growth mostly below about 0.91 (no sharp cut-off); inconclusive = no clear call, values can overlap the other calls; inactive = mostly above about 0.92. The list shows a part of the results.

Experiment: chemical genetic growth profiling, strain panel (AID 1159580);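 note: tested at 20 µM; growth read once vehicle control cultures reached saturation at 30 °C; 1 = growth at the plate median or of vehicle wells; lower values mean less growth of the strain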
Conditions: S. cerevisiae deletion strains, growth OD

Measured: normalized growth

CCCCC(=O)O[C@]1(C(=O)CO)[C@@H](C)CC2C3CCC4=CC(=O)C=C[C@]4(C)[C@@]3(F)C(O)C[C@@]21C (stereo partly drawn)
inactive: locus YAL013W, strain DEP1, stronger effect = lower value 0.968 | locus YAL021C, strain ccr4, stronger effect = lower value 0.982 | locus YAL026C, strain drs2, stronger effect = lower value 1.01 | locus YAL030W, strain snc1, stronger effect = lower value 0.981 | locus YBL061C, strain skt5, stronger effect = lower value 0.978 | locus YBR009C, strain hhf1, stronger effect = lower value 0.99 | locus YBR021W, strain FUR4, stronger effect = lower value 0.986 | locus YBR023C, strain chs3, stronger effect = lower value 0.98 | locus YBR171W, strain sec66, stronger effect = lower value 0.941 | locus YBR229C, strain ROT2, stronger effect = lower value 0.99 | locus YBR231C, strain swc5, stronger effect = lower value 0.948 | locus YBR279W, strain paf1, stronger effect = lower value 0.991 | locus YCL011C, strain gbp2, stronger effect = lower value 0.99 | locus YCL016C, strain dcc1, stronger effect = lower value 1.01 | locus YCL029C, strain bik1, stronger effect = lower value 0.981 | locus YCL069W, strain vba3, stronger effect = lower value 0.989 | locus YCR088W, strain abp1, stronger effect = lower value 0.997 | locus YDL005C, strain med2, stronger effect = lower value 0.972 | locus YDL035C, strain GPR1, stronger effect = lower value 1.03 | locus YDL040C, strain nat1, stronger effect = lower value 0.975 | locus YDL074C, strain BRE1, stronger effect = lower value 0.979 | locus YDL101C, strain DUN1, stronger effect = lower value 0.961 | locus YDL134C, strain PPH21, stronger effect = lower value 1 | locus YDL185W, strain tfp1, stronger effect = lower value 0.97 | locus YDL192W, strain arf1, stronger effect = lower value 0.978 | locus YDR001C, strain nth1, stronger effect = lower value 0.986 | locus YDR069C, strain doa4, stronger effect = lower value 0.968 | locus YDR101C, strain arx1, stronger effect = lower value 0.998 | locus YDR137W, strain rgp1, stronger effect = lower value 0.979 | locus YDR159W, strain sac3, stronger effect = lower value 0.974 | locus YDR162C, strain NBP2, stronger effect = lower value 1.01 | locus YDR195W, strain ref2 0.963 | locus YDR297W, strain sur2, stronger effect = lower value 0.975 | locus YDR318W, strain mcm21, stronger effect = lower value 0.996 | locus YDR334W, strain swr1, stronger effect = lower value 0.988 | locus YDR335W, strain msn5, stronger effect = lower value 0.977 | locus YDR388W, stronger effect = lower value 0.982 | locus YDR392W, strain spt3, stronger effect = lower value 1.07 | locus YDR502C, strain sam2, stronger effect = lower value 0.988 | locus YEL003W, strain gim4, stronger effect = lower value 0.987 | locus YEL037C, strain rad23, stronger effect = lower value 0.991 | locus YEL061C, strain CIN8 (second series), stronger effect = lower value 0.991 | locus YEL061C, strain CIN8, stronger effect = lower value 0.995 | locus YER015W, strain faa2, stronger effect = lower value 0.979 | locus YER016W, strain bim1, stronger effect = lower value 1.02 | locus YER110C, stronger effect = lower value 0.982 | locus YER111C, strain swi4, stronger effect = lower value 0.968 | locus YER155C, strain BEM2 (second series), stronger effect = lower value 0.981 | locus YER155C, strain BEM2, stronger effect = lower value 1.01 | locus YER167W, strain BCK2, stronger effect = lower value 1.01 | locus YFR010W, strain ubp6, stronger effect = lower value 0.95 | locus YGL078C, strain dbp3, stronger effect = lower value 0.99 | locus YGL086W, strain mad1, stronger effect = lower value 0.982 | locus YGL167C, strain pmr1, stronger effect = lower value 0.959 | locus YGL173C, strain kem1, stronger effect = lower value 0.96 | locus YGL227W, strain vid30, stronger effect = lower value 0.97 | locus YGL240W, strain doc1, stronger effect = lower value 0.945 | locus YGL248W, strain PDE1, stronger effect = lower value 0.962 | locus YGL253W, strain hxk2, stronger effect = lower value 0.985 | locus YGR078C, strain PAC10, stronger effect = lower value 0.969 | locus YGR135W, strain pre9, stronger effect = lower value 0.977 | locus YGR252W, strain gcn5, stronger effect = lower value 1.02 | locus YHR013C, strain ard1, stronger effect = lower value 0.996 | locus YHR027C, strain rpn1, stronger effect = lower value 0.986 | locus YHR030C, strain SLT2, stronger effect = lower value 0.991 and 0.976 | locus YHR079C, strain IRE1 (second series), stronger effect = lower value 1 | locus YHR079C, strain IRE1, stronger effect = lower value 0.977 | locus YHR094C, strain hxt1, stronger effect = lower value 0.983 | locus YHR129C, strain ARP1, stronger effect = lower value 0.983 | locus YHR142W, strain chs7, stronger effect = lower value 0.943 | locus YHR200W, strain rpn10, stronger effect = lower value 0.992 | locus YIL066C, strain RNR3, stronger effect = lower value 1.01 | locus YIL073C, strain SPO22, stronger effect = lower value 1.01 | locus YIL125W, strain kgd1, stronger effect = lower value 0.97 | locus YIR030C, strain dcg1, stronger effect = lower value 0.992 | locus YJL092W, strain hpr5, stronger effect = lower value 0.976 | locus YJL095W, strain BCK1 (second series), stronger effect = lower value 0.982 | locus YJL095W, strain BCK1, stronger effect = lower value 0.888 and 0.991 | locus YJL115W, strain asf1, stronger effect = lower value 0.965 | locus YJL129C, strain trk1, stronger effect = lower value 0.943 | locus YJL134W, strain LCB3, stronger effect = lower value 0.994 | locus YJL154C, strain vps35, stronger effect = lower value 0.972 | locus YJL164C, strain tpk1, stronger effect = lower value 0.988 | locus YJL166W, strain qcr8, stronger effect = lower value 0.941 | locus YJL168C, strain set2, stronger effect = lower value 0.983 | locus YJL187C, strain SWE1 (second series), stronger effect = lower value 0.933 | locus YJR043C, strain POL32, stronger effect = lower value 1.03 | locus YJR066W, strain TOR1, stronger effect = lower value 0.958
